The source of these data is article PMC4336329 (PLoS ONE, 2015).

Structures are written as SMILES. The campaign covered roughly 310,000 compounds. About 14,000 (4.5%) showed an effect of 50% or more. Effects have a minus sign here. Shown is part of a subset that was picked to be rich in strong results.
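Note: peak tail current of the secondary pulse compared with the same well before compound.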

The target in this test is human ether-à-go-go-related gene (hERG) potassium channel (human, UniProt Q12809). The experiment in a line: primary screen, population patch clamp on CHO cells stably expressing hERG; higher = less effect of the substance.
Chain of human ether-à-go-go-related gene (hERG) potassium channel (Q12809 whole entry, looked up): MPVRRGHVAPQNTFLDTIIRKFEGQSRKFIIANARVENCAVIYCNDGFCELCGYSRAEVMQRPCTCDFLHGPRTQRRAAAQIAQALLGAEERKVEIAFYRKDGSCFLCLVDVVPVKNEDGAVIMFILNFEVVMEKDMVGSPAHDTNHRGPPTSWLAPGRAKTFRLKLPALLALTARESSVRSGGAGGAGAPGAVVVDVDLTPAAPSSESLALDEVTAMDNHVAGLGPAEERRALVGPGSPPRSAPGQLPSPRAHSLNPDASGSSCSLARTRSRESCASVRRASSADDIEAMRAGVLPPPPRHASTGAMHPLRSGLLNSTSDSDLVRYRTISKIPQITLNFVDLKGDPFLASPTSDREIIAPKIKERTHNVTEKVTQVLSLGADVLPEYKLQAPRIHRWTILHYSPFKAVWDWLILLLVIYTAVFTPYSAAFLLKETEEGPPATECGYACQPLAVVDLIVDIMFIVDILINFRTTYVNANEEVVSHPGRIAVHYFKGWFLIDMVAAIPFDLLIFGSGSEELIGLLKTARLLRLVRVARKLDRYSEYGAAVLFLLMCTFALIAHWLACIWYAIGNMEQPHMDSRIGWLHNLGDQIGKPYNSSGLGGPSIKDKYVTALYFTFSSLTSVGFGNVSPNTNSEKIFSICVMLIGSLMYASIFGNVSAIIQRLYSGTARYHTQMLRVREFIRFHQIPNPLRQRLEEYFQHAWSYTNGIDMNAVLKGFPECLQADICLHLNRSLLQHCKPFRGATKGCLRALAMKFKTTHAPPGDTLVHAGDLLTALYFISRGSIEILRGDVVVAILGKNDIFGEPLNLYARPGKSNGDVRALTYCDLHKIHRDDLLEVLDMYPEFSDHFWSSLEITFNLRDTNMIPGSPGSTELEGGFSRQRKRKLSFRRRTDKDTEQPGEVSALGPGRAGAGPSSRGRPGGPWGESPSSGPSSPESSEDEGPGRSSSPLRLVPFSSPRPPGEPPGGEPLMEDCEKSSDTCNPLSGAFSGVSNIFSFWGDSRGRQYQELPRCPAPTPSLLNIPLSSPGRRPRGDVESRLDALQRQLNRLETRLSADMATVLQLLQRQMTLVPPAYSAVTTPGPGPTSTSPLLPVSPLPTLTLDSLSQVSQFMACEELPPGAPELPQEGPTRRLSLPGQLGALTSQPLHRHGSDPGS
In the case of `O=S(=O)(Nc1nc2ccccc2nc1Nc1ccc(N2CCOCC2)cc1)c1cc(Cl)ccc1Cl`, the “hERG current change (%, negative = inhibition) at 10uM” value was determined as -0.376%.

Regarding `COc1ccc(-c2nn(-c3ccccc3)cc2C(=O)NC(=S)N2CCOCC2)cc1OC`, the “hERG current change (%, negative = inhibition) at 10uM” value was 30.1%.

`COCCNC(=O)c1cccc(OC2CCN(Cc3ccc(C(=O)OC)cc3)CC2)c1`: the “hERG current change (%, negative = inhibition) at 10uM” value amounted to -40.5%.

Consider `O=C(CN1CCOCC1)NCc1ccccc1`, for which the “hERG current change (%, negative = inhibition) at 10uM” value turned out to be 17.4%.

Turning to `CN(C)C(=O)c1noc2cc([N+](=O)[O-])ccc12`, the “hERG current change (%, negative = inhibition) at 10uM” value is recorded as -12%.

Take `COC(=O)c1ccc(CN2CCC(Oc3cccc(C(=O)N4CCCC4)c3)CC2)cc1`: the “hERG current change (%, negative = inhibition) at 10uM” value is recorded as -50.8%.

On to `CN1CCC(OC(=O)Cc2ccccc2)CC1.Cl`, for which the “hERG current change (%, negative = inhibition) at 10uM” value is 5.22%.

In the case of `NS(=O)(=O)c1ccc(NC(=O)COC(=O)c2ccc3c(c2)OCCO3)cc1`, the “hERG current change (%, negative = inhibition) at 10uM” value was 24%.

In the case of `COC(=O)CN(c1ccc(Cl)cc1C)S(C)(=O)=O`, the “hERG current change (%, negative = inhibition) at 10uM” value came to 13.9%.

Regarding `CC(Cc1n[nH]c(=S)o1)c1ccccc1` (centres unmarked), the “hERG current change (%, negative = inhibition) at 10uM” value is 20.7%.

As to `O=C(O)COc1ccccc1/C=N/NC(=O)CSc1nc2ccccc2s1`, the “hERG current change (%, negative = inhibition) at 10uM” value stood at 9.71%.

As for `Cn1cnnc1SCC(=O)NC1CCCN(Cc2ccc(Cl)cc2)C1` (centres unmarked), the “hERG current change (%, negative = inhibition) at 10uM” value came out at -0.412%.

Take `O=C(O)c1ccccc1-n1c2ccccc2c2ccccc21`: the “hERG current change (%, negative = inhibition) at 10uM” value stood at 19%.

On to `COCCCNC(=O)c1ccc(Cn2c(=O)c3ccccc3n(CC(=O)NCc3ccco3)c2=O)cc1`, for which the “hERG current change (%, negative = inhibition) at 10uM” value is 6.71%.

As to `Cc1ccc(S(=O)(=O)C2(C(=O)NCc3ccccc3Cl)CC2)cc1`, the “hERG current change (%, negative = inhibition) at 10uM” value is on record as -15.2%.

With `O=C(C1CCN(Cc2ccccc2)CC1)N1CCN(C/C=C/c2ccccc2)CC1.O=C(O)C(=O)O`, the “hERG current change (%, negative = inhibition) at 10uM” value is on record as -33.3%.

As for `CCCCN(CC)C(=O)c1cc2cc3ccc(OC)cc3nc2o1`, the “hERG current change (%, negative = inhibition) at 10uM” value came to -38.8%.

Consider `O=C(c1ccc(Cl)c(S(=O)(=O)N2CCCC2)c1)N1CCCC(C(F)(F)F)C1` (centres unmarked), for which the “hERG current change (%, negative = inhibition) at 10uM” value is given as -18.1%.

As to `O=C(COc1ccccc1)Nc1ccccc1N1CCCCC1`, the “hERG current change (%, negative = inhibition) at 10uM” value turned out to be 2.27%.

Consider `CCCCc1nc(Cl)c(C#N)c2c1CCCC2`, for which the “hERG current change (%, negative = inhibition) at 10uM” value is recorded as -14.7%.

As for `Fc1cccc(Nc2nc(-c3ccncc3)nc3ccccc23)c1`, the “hERG current change (%, negative = inhibition) at 10uM” value is reported as 15.4%.

`Cc1ccc(C)c(-n2cc(CNC(C)Cn3cncn3)c(-c3ccccc3)n2)c1` (centres unmarked): the “hERG current change (%, negative = inhibition) at 10uM” value is -45.6%.

Consider `COc1ccc(-n2c(Cc3ccccc3)nc3ccccc3c2=O)cc1`, for which the “hERG current change (%, negative = inhibition) at 10uM” value was -92.8%.

As for `Cl.O=C(CN1CCN(C2CCCCC2)CC1)Nc1ccccc1-c1ccccc1`, the “hERG current change (%, negative = inhibition) at 10uM” value was -70.1%.

With `O=C(CC(Cc1ccccc1)C(=O)O)Nc1ccccc1` (centres unmarked), the “hERG current change (%, negative = inhibition) at 10uM” value was 25.2%.

As to `CCOC(=O)CCNC(=O)N1CCCC(C(=O)c2ccc3c(c2)OCO3)C1` (centres unmarked), the “hERG current change (%, negative = inhibition) at 10uM” value is listed as 2.31%.

Turning to `Cc1ccccc1NC(=O)NC1(C(=O)NCC2CCCO2)CCCCC1` (centres unmarked), the “hERG current change (%, negative = inhibition) at 10uM” value is 17.5%.

As for `Cc1cccc(C)c1NC(=S)N(CCc1ccncc1)C(C)C`, the “hERG current change (%, negative = inhibition) at 10uM” value is on record as -1.45%.

Regarding `Cc1ccc(N2C(=O)CC(N3CCN(c4ccccn4)CC3)C2=O)cc1` (centres unmarked), the “hERG current change (%, negative = inhibition) at 10uM” value is -6.04%.

For `O=C(CSCc1ccc([N+](=O)[O-])cc1)N/N=C/c1ccncc1`, the “hERG current change (%, negative = inhibition) at 10uM” value came to -49.1%.

Consider `N#Cc1ccc(OCC(=O)N2CCN(c3ccc(C(F)(F)F)cn3)CC2)cc1`, for which the “hERG current change (%, negative = inhibition) at 10uM” value is recorded as -54.7%.

With `CN1CCN(CCCNC(=O)c2ccc(Cn3c(=S)[nH]c4ccc(Br)cc4c3=O)cc2)CC1`, the “hERG current change (%, negative = inhibition) at 10uM” value is recorded as 17.4%.

As to `Cc1cc(N2CCN(C)CC2)nc2ccc(NC(=S)N3CCC4(CC3)OCCO4)cc12`, the “hERG current change (%, negative = inhibition) at 10uM” value was found to be -34%.

`O=C(COc1cccc2c1CCN(Cc1ccccc1)C2=O)NCc1ccco1`: the “hERG current change (%, negative = inhibition) at 10uM” value is -70.3%.

`CCN(CC)CCCNC(=O)c1nn(-c2cccc(OC)c2)c(=O)c2ccccc12`: the “hERG current change (%, negative = inhibition) at 10uM” value was -70.6%.

Consider `COc1ccc(CNC(=O)C(C)n2nc(C)c3c(C)n(-c4ccc(C)cc4)nc3c2=O)cc1` (centres unmarked), for which the “hERG current change (%, negative = inhibition) at 10uM” value is -50.1%.

`Cc1cccc(C)c1NC(=O)CN1C(=O)COc2ccccc21`: the “hERG current change (%, negative = inhibition) at 10uM” value stood at 10.5%.

As for `CCOC(=O)c1c(NC(=S)Nc2ccccc2)sc(C)c1C`, the “hERG current change (%, negative = inhibition) at 10uM” value is 4.49%.

In the case of `CSCc1ccc(C(=O)N2CCC(CCC(=O)N(C)Cc3ccccc3)CC2)o1`, the “hERG current change (%, negative = inhibition) at 10uM” value is reported as -50.7%.

With `CCN1CCN(CCNC(=O)CCCn2nc(C)c3c(C)n(-c4ccc(C)cc4)nc3c2=O)CC1`, the “hERG current change (%, negative = inhibition) at 10uM” value is recorded as 0.678%.

Consider `COc1ccc(C(=O)C[n+]2ccc3c(c2)nc(-c2ccccc2)n3C)cc1.[Br-]`, for which the “hERG current change (%, negative = inhibition) at 10uM” value is on record as -1.44%.

Regarding `Cc1ccccc1-n1ncc(C(C)NC(=O)c2ccccc2)c1C` (centres unmarked), the “hERG current change (%, negative = inhibition) at 10uM” value is listed as -4.33%.

In the case of `O=C1c2ccccc2C(Nc2ccc(S(=O)(=O)N3CCCCC3)cc2)N1Cc1ccco1` (centres unmarked), the “hERG current change (%, negative = inhibition) at 10uM” value is -22.7%.

`Cc1cccc(NC(=S)NC(C)C(c2ccccc2)N2CCN(C)CC2)c1C` (centres unmarked): the “hERG current change (%, negative = inhibition) at 10uM” value is recorded as -50%.
